Most compounds without a hit are left out; they make up all but 3.3% or so of the library.
eIF4E 4G PPI = blocks eIF4E binding to eIF4G; TR-FRET eIF4E-eIF4GI(517-606) binding, 2 h; inhibition, % at 21.7 µM; hit rate 0.37% among 220,000; AID 782;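 further: 0% = full FRET control wells and 100% = background wells lacking eIF4GI fragment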
Target sequence (P63073 whole entry, looked up, the tested form may be a part): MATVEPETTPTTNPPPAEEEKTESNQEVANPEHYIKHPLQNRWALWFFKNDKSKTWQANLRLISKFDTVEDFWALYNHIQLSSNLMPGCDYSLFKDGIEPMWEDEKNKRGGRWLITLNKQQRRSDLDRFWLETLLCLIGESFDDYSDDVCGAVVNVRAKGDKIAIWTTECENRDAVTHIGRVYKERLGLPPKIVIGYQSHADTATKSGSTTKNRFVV
Target sequence (Q04637 whole entry, looked up, the tested form may be a part): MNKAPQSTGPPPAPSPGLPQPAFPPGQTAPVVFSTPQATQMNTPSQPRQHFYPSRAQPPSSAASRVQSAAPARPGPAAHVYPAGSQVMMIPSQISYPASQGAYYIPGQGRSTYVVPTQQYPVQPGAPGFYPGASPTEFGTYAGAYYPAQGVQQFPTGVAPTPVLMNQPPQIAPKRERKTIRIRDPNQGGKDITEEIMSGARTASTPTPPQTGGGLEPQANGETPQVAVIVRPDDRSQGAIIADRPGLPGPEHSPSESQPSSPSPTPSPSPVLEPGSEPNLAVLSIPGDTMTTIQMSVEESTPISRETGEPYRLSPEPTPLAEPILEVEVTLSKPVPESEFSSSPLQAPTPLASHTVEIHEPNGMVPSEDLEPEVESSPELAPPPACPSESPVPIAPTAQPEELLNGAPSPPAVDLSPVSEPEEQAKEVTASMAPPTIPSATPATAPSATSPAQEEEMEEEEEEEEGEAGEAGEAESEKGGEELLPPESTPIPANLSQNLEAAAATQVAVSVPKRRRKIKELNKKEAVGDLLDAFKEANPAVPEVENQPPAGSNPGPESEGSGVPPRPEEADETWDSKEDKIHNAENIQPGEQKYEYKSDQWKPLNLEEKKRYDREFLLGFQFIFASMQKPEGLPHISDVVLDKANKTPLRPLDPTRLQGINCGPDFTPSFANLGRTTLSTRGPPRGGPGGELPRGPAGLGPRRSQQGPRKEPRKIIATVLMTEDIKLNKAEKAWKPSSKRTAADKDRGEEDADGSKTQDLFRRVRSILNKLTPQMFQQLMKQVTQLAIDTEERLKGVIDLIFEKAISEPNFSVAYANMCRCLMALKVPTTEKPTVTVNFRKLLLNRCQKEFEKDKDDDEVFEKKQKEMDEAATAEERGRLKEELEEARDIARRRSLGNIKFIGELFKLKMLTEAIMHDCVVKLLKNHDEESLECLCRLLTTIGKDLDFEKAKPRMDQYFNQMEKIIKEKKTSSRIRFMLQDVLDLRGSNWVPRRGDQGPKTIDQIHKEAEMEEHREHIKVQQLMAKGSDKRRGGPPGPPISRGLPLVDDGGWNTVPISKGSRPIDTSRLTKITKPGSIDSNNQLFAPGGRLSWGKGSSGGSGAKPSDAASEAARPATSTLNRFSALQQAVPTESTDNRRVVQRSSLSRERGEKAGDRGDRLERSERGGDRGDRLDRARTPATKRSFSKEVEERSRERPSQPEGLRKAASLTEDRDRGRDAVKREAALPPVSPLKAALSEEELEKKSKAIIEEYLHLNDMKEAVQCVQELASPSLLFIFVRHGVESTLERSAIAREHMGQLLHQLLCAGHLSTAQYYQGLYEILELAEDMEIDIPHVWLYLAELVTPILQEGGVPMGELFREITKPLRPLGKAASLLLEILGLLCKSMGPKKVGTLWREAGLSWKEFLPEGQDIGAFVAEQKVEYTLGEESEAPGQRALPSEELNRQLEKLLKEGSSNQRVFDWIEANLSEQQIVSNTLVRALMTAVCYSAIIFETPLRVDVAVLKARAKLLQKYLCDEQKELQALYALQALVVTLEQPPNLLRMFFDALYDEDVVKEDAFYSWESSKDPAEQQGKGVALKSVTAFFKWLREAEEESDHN
Mcl-1 Bim block = disrupts Bim peptide binding to human Mcl-1; hit rate 0.1% among 190,000; Q07820; AID 1009; inhibition, % at 10 µM; Bead-based flow cytometry, Bim peptide-Mcl-1 binding; in the data active means inhibition above about 40%;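 further: 0% = no compound tracer wells and 100% = peptide blocker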
14-3-3 Bad inh = disrupts binding of bovine 14-3-3 zeta to phospho-Bad peptide; P63103; TR-FRET 14-3-3zeta/Dy647-pBad peptide displacement, 1 h; inhibition, % at 21.7 µM; hit rate 0.71% among 220,000; AID 781;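 active means inhibition above about 70%, limit read from the data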;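 further: 0% = full 14-3-3 plus peptide FRET controls and 100% = background without 14-3-3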
Mcl1 Bid PPI = Mcl-1/Bid interaction inhibition. AID 1021. hit rate 0.97% among 220,000. inhibition, % at 21.7 µM. Q07820. TR-FRET Mcl-1/Bid-Dy647 peptide binding, 1536-well;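 active means compounds that cut the binding signal by more than half at the single screening dose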;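 further: His-tagged Mcl-1 with europium anti-His antibody binding Bid BH3 peptide; 0% = Mcl-1 plus peptide wells and 100% = peptide-only wells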
Mcl1 Noxa PPI = disrupts binding of human Mcl-1 to Noxa peptide | TR-FRET Mcl-1/Noxa peptide binding, 2 h | inhibition, % at 21.7 µM | AID 1022 | Q07820 | hit rate 1.5% among 220,000;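 active means compounds that cut the protein-peptide binding signal by more than 50% relative to plate controls in a single-dose test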;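 further: His-tagged Mcl-1 with rhodamine Noxa BH3 peptide and terbium anti-His antibody; 0% = Mcl-1 plus Noxa peptide wells and 100% = peptide-only wells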
p47phox inh = blocks human p47phox regulatory protein of NADPH oxidases. inhibition, % at 24.7 µM. P14598. p47phox/p22phox peptide binding, fluorescence polarization, 2 h. hit rate 0.53% among 220,000. AID 1274;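 further: 0% = p47phox with labelled peptide and 100% = labelled peptide alone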
An asterisk follows results filed as active; / = not tested or not shown; [ ] = remark or other dose.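 How the source made its calls, unless noted: active means inhibition above about 30% (limit read from the data); inactive means the rest.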

SMILES	eIF4E 4G PPI	Mcl-1 Bim block	14-3-3 Bad inh	Mcl1 Bid PPI	Mcl1 Noxa PPI	p47phox inh
O=C1[C@H]2[C@@H](C(=O)N1c1cc(Cl)cc(Cl)c1)[C@]1(C(=O)Nc3ccccc31)N1CCC[C@@H]21	-4.3	-3.0	11.0	-9.8	20.6	-8.8
O=C(NCc1ccco1)C1CCN(Cc2ccc(F)cc2)CC1	-7.7	4.0	79.9*	28.3	33.3	-0.9
Cc1cc(C(=O)NCCCN(C)C)c2ccccc2n1	2.5	52.0*	-3.4	1.9	0.7	2.8
CCOC(=O)CCC(=O)Nc1ccc(S(=O)(=O)N2CCC(C)CC2)cc1	1.2	0.0	-0.1	-0.1	5.3	31.0*
COc1ccccc1C(=O)NNC(=S)NC(=O)c1sc2ccccc2c1Cl	4.2	-10.0	-4.1	20.0	32.6	3.5
COC(=O)CCN(C(=O)c1ccc2c(c1)OCO2)c1ccccn1	-6.1	-2.0	-1.6	-4.2	-11.0	-13.2
O=C(Nc1ccc(N2CCOCC2)cc1)c1ccc(S(=O)(=O)N2CCCCC2)cc1	-3.4	-4.0	-5.0	-37.9	-1.5	36.9*
CC(C)N(C)CCOC(=O)/C=C/c1ccccc1	-16.5	-5.0	23.7	-16.4	0.8	37.6*
CCc1nnc(NC(=O)c2ccc(-c3ccc([N+](=O)[O-])cc3Cl)o2)s1	9.4	0.0	49.9	66.2*	59.3*	10.9
Cc1ccc2c(CC(=O)OCc3csc(C)n3)coc2c1	1.9	-4.0	12.5	-10.2	13.6	-5.2
COC(=O)c1cc(NC(=S)NCc2ccc(Cl)cc2)cc(C(=O)OC)c1	1.4	-4.0	-2.5	96.6*	15.4	-10.3
C#CCOCCOCCOCCNc1nc(N2CCN(C(=O)[C@H](CCC(=O)O)n3cc(C(N)Cc4ccc(O)cc4)nn3)CC2)nc(N2CCN(C(=O)[C@H](Cc3cc4ccccc4[nH]3)n3cc(C(N)CC(C)C)nn3)CC2)n1 (some centres undefined)	0.8	-4.0	12.0	10.7	27.1	3.9
O=C(OCc1cc(=O)n2c(n1)sc1ccccc12)c1cccc(O)c1	9.9	-5.0	3.5	29.8	66.8*	-37.4
Cc1cc(CNC(=S)Nc2cccc(Cl)c2Cl)nn1C	25.0	-2.0	5.7	-11.7	2.5	/
Cc1cc(=O)oc2cc(OCC3CC(c4ccc(N(C)C)cc4)=NO3)ccc12 (centres undefined)	-24.8	-1.0	-7.9	51.9*	28.7	-16.7
Cc1ccc(-n2c(C)cc(C3=NNC(=NC4CC4)SC3)c2C)cc1C	-0.3	-4.0	3.3	-13.2	34.8	2.2
C#CCNC(=O)C1=C[C@H](C2CCCCC2)[C@@H](CCCO)[C@H](OCC)O1	-3.7	0.0	21.8	1.8	21.2	-16.2
CCN(CC)S(=O)(=O)c1ccc(OC)c(NC(=O)c2cc(=O)[nH]c3ccccc23)c1	-1.4	1.0	11.6	-0.3	34.5	-3.8
Cc1cc(C)cc(NC(=O)Nc2ccc(N3CCCCC3)cc2)c1	9.5	/	3.1	-24.5	22.9	-10.0
Cc1c(-n2cccc2C=O)cccc1[N+](=O)[O-]	86.4*	0.0	-4.5	-27.1	0.1	-6.6
COc1cnn(-c2ccc(Br)cc2)c(=O)c1SCc1ccccc1	1.2	-4.0	-13.8	-29.3	76.0*	-19.8
CCCN(CCC)CCNC(=S)Nc1ccc2nc3n(c(=O)c2c1)CCCCC3	0.7	-3.0	-12.0	-46.2	17.6	-3.3
O=C(c1ccc(CNS(=O)(=O)c2ccc(Br)cc2)cc1)N1CCCC1	6.5	42.0*	-0.8	-33.4	4.0	-6.6
CC1(C)C2CCC(C2)C1(C)NC(=O)CN1CCN(Cc2ccccc2)CC1 (centres undefined)	-1.9	-3.0	72.3*	36.5	28.9	2.7
COc1ccc(NC(=O)NCCCN2CCN(c3cc(C)ccc3C)CC2)cc1	-2.5	2.0	7.3	-14.4	54.8*	-7.1
SMILES	eIF4E 4G PPI	Mcl-1 Bim block	14-3-3 Bad inh	Mcl1 Bid PPI	Mcl1 Noxa PPI	p47phox inh
CN1CCN(C(c2ccccn2)c2cc(Cl)c3cccnc3c2O)CC1 (centres undefined)	4.5	0.0	-4.9	37.1	46.1	16.2
CC(C)(C)CC(=O)O/N=C(\N)c1ccccn1	-2.4	-6.0	5.9	85.4*	-5.5	6.1
CN1CCN(c2ccccc2NC(=O)c2cc(Br)ccc2Cl)CC1	-5.4	-5.0	-2.6	-50.0	16.5	-6.8
COc1cc(CN2CCSCC2)cc(OC)c1OC	-11.1	-6.0	44.1	21.5	21.6	7.3
CC(C)C(c1nnnn1CCc1ccccc1)N1CCSCC1 (centres undefined)	-3.9	-4.0	-11.8	-15.7	-7.0	-3.5
Cc1cccc(-n2cc(-c3ccc([N+](=O)[O-])cc3)[nH]c2=S)c1	-0.7	-6.0	14.8	34.0	51.7*	-13.2
